This is a sample that favours compounds with a hit; in the whole collection about 4.1% have one here.
tim10-1 inh: inhibits growth of tim10-1 mutant yeast | AID 463190 | actives 2.2% (n = 330,000) | S. cerevisiae tim10-1 ts strain growth, BacTiter-Glo, 24 h | inhibition, % at 20 µM;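 active = inhibition of at least 40%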;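 also: mutant grown at 25 °C; 0% = DMSO wells with yeast and 100% = wells holding no yeast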
TIM10 inh: inhibits growth of TIM10 yeast strain | actives 1.4% (n = 330,000) | inhibition, % at 10 µM | AID 463195 | S. cerevisiae TIM10 strain growth, BacTiter-Glo luminescence, 24 h;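 active = inhibition of 40% or more at the single tested concentration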;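 also: wild-type TIM10 isogenic control strain grown at permissive 25 °C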
NALP1 inh: NALP1 inhibition | S. cerevisiae NALP1/ASC/caspase-1 growth, X-gal OD620, 72 h | AID 2071 | actives 0.61% (n = 280,000) | inhibition, % at 10 µM; in the data active = inhibition mostly above about 24%, no sharp cut-off; inactive = mostly below about 32%
NLRP3 yeast inh: NALP3 inhibition in yeast; Yeast reconstituted NLRP3/ASC/caspase-1, beta-gal luminescence, 24 h; inhibition, % at 10 µM; actives 0.39% (n = 330,000); AID 2825;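 active = inhibition of 50% or more; inactive = inhibition below 50%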;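 also: plate controls were induced DMSO wells for no effect and uninduced yeast grown without galactose for full effect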
PfHsp90 set2: inhibits growth of yeast expressing Plasmodium falciparum Hsp90; S. cerevisiae expressing PfHsp90, BacTiter-Glo ATP, 48 h; yeast lacking PDR1 and PDR3 efflux regulators; actives 0.32% (n = 310,000); AID 504621; inhibition, % at 9.4 µM;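 active = every replicate shows inhibition above about 80%, whatever the replicate mean, limit read from the data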;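 also: 0% = DMSO neutral controls and 100% = 20 µM radicicol positive controls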
tim23-1 inh: tim23-1 yeast growth inhibition; S. cerevisiae tim23-1 growth, BacTiter-Glo luminescence, 24 h; inhibition, % at 20 µM; actives 1.3% (n = 330,000);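 active = growth inhibition of the mutant yeast at or above 50%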;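 also: temperature-sensitive mutant grown at 25 °C; plate controls were DMSO-treated mutant yeast for no effect and medium wells lacking yeast for full effect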
An asterisk follows results filed as active; . = no result shown.

SMILES	tim10-1 inh	TIM10 inh	NALP1 inh	NLRP3 yeast inh	PfHsp90 set2	tim23-1 inh
CC1CCCC(NC(=O)Cc2ccc(Br)cc2)C1C (stereo not drawn)	15	14	3	11	4	12
COc1ccc(Cl)cc1NC(=O)CN(C)C(=O)c1sccc1-c1ccccc1	21	19	.	19	.	47
CC(=O)c1c(-c2ccccc2)c2cc(Cl)ccc2[nH]c1=O	-3	5	30*	3	-16	-13
Cc1ccc(-n2ncc3c(NCc4ccccc4)ncnc32)cc1	-10	0	41*	18	-29	-20
CN(C)C(=O)CSc1cnc2ccccc2n1	6	-10	28*	21	7	-4
N=c1n(CCN2CCCCC2)c2ccccc2n1CC(O)c1ccc(Cl)c(Cl)c1 (stereo not drawn)	-13	-9	43*	22	4	-40
COc1ccc(N=Cc2ccc[nH]2)cc1	-2	-5	36*	7	0	2
CCN(CC)c1ccc(C(=C2C=CC(=[N+](CC)CC)C=C2)c2ccc(N(CC)CC)cc2)cc1	.	.	.	.	136*	.
CN(C)/C=C/C(=O)c1ccc(Oc2ccccc2)cc1	21	13	2	25	101*	33
COc1ccccc1NS(=O)(=O)c1ccc(C(=O)NCCCN2CCOCC2)cc1	3	-3	.	3	.	1
CSc1nc(-c2ccccc2)nc(N2CCN(C)CC2)c1C(C)=O	-15	-52	34*	43	-23	-12
COc1ccc2c(c1OC)C(=O)OC2N1C(=O)CC[C@H]1C(=O)Nc1ccc(F)cc1F (stereo partly drawn)	10	-6	2	1	-8	6
c1ccc2c(Nc3nc(N4CCOCC4)c4ccccc4n3)cccc2c1	26	28	91*	47	-10	32
O=C(CCC1COc2ccccc2O1)NC1CCCCC1 (stereo not drawn)	18	-26	41*	19	2	18
CCc1cc2cc(C)cc(C)c2nc1SCC(=O)N1CCN(C(=O)c2ccco2)CC1	3	-8	11	20	-3	20
CCN1CCN(C(=O)/C=C/c2c(F)cccc2Cl)CC1	-5	-3	17	2	-6	-23
O=C1C(=O)N(CCS(=O)(=O)c2ccccc2)c2ccc(Cl)cc21	22	15	6	14	8	21
O=C(NNC(=O)c1ncc(Cl)c(Cl)c1Cl)c1ccc(F)cc1	1	-2	19	16	-9	-4
Cc1cc(NC(=O)CSc2nnc(CNc3ccc(F)cc3)n2C2CCCCC2)no1	11	11	8	3	-13	6
CCOC(=O)c1c(-c2ccccc2)cn2ccccc12	3	-3	25*	24	11	2
Cc1cccc(/C(N)=N/OC(=O)c2ccncc2)c1	26	36	-10	12	-50	8
COc1ccc2sc3ccccc3c(=O)c2c1	9	26	17	24	-9	33
CN(c1ccccc1)S(=O)(=O)c1cccc(C(=O)OCC(=O)NCc2ccco2)c1	17	20	24*	-14	11	5
O=C(Nc1ccccc1)c1ccc(Nc2c([N+](=O)[O-])cc([N+](=O)[O-])c3ccccc23)cc1	18	-19	25	8	18	-16
COc1ccc(C2(C)NC(=O)N(CC(=O)c3cc(C)n(C4CC4)c3C)C2=O)cc1OC (stereo not drawn)	-10	2	.	22	.	12
SMILES	tim10-1 inh	TIM10 inh	NALP1 inh	NLRP3 yeast inh	PfHsp90 set2	tim23-1 inh
Cc1cc(C(=O)Nc2ccc3c(c2)OCCO3)ccc1[N+](=O)[O-]	-1	-5	41*	18	14	9
O=C(NNC(=O)c1ccccc1F)c1ccc(NS(=O)(=O)c2ccc(F)cc2)cc1	7	4	.	9	7	11
O=C(O)CCn1c(-c2ccccc2)cc2ccccc21	12	8	34*	-8	-6	4
O=C(c1cccc([N+](=O)[O-])c1)c1ccc2c(c1)OCCOCCOCCOCCO2	7	6	1	1	.	11
Cc1ccc2c(c1C)-c1c(ccc(C)c1C)C(=O)C2=O	.	.	.	.	103*	.
O=C(CNC(=O)c1ccc(Br)o1)Nc1ccncc1	2	-2	.	23	.	2
Cc1ccc(CN2CCC(c3cc(-c4ccc(Cl)cc4)n[nH]3)CC2)cc1	-254	-169	35*	41	2	-181
CCc1ccc(C(=O)NNc2cc(Cl)cc(Cl)c2)cc1	-7	6	10	29	7	23
Cc1cc(C=O)c(C)c2c1[nH]c1ccccc12	.	.	.	.	-99	.
Cc1c(C(=O)CN2CCCC(C)(C)C2)c2ccccc2n1C	1	16	-2	9	-50	26
CC1CCCCN1CCCNC(=O)c1ccc(NC(=O)C2=CSCCO2)cc1 (stereo not drawn)	4	-4	12	10	-32	-1
Clc1cccc(CN2CCSCC2)c1Cl	-9	8	12	5	8	5
CCN1CCCC1CN(Cc1cc2ccc(C)cc2[nH]c1=O)C(=S)Nc1ccc(OC)cc1 (stereo not drawn)	-1	-9	27	4	0	5
O=C1c2cc(F)ccc2-n2c1nc1ccccc1c2=O	-11	9	9	-3	90*	30
O=C(N/N=C/c1cccc(Oc2ccccc2)c1)c1ccccc1Br	25	-17	32*	19	.	36
C=CCn1c(SCC(=O)c2c(N)n(C)c(=O)n(C)c2=O)nnc1-c1ccccc1F	6	1	37*	-4	4	3
COc1ccccc1N1CCN(C(=O)CSc2nnc(C)n2C2CC2)CC1	-1	8	.	7	-2	-2
O=[N+]([O-])c1cc(Cl)c(O)c2ncccc12	-16	-7	19	22	98*	-13
CCCCCCCCCCCCCCCC[n+]1ccccc1	.	.	.	.	114*	.
Cn1c(N)c(C(=O)CSc2nnc(-c3ccccc3F)n2C2CC2)c(=O)n(C)c1=O	6	8	34*	12	.	7
O=C(CNc1cccc2ccccc12)N/N=C/c1ccccn1	-7	25	3	21	.	22
O=C(Cn1cc(COc2ccc(Br)cc2[N+](=O)[O-])nn1)c1ccc(O)cc1	.	.	.	.	9	.
O=C(CN1CCN(S(=O)(=O)c2ccc(Br)cc2)CC1)c1ccc(O)c(O)c1	5	-7	14	30	8	-4
CCOC(=O)c1nnc(-c2ccccc2)nc1NC	-4	-22	-4	14	10	-27
Cc1cccnc1NC(=O)Nc1ccc(F)cc1	27	4	28*	27	-11	5
CN(C)c1ccc2nc3c(=O)[nH]c(=O)nc-3n(CC(O)C(O)C(O)CO)c2c1 (stereo not drawn)	28	32	21	47	9	32
COc1ccc(C(=O)C2CCCN(Cc3c(C)[nH]c4ccccc34)C2)c(OC)c1 (stereo not drawn)	13	3	33*	9	.	10
F[B-](F)(F)c1cncc2ccccc12	.	.	.	.	5	.

Screens: PubChem, several laboratories
